# Laboratory results as given in article PMC5540273 (PLoS ONE, 2017).
# Tested on: EPHA8
# Conditions: concentration: 1 μM, replicates: in singlicate; n = 1
# 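Also: KINOMEscan kinase panel screen.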
row,SMILES,%Inh
1,COc1cc(Nc2nccc(N3CCC(NC(=O)C4COc5ccccc5O4)C3)n2)cc(OC)c1OC (centres unmarked) [GSK1379761],5%
2,COc1cccc(-n2cnc3c(N)ncnc32)c1 [SKF-97416],0%
3,CC(C)(C)c1ccc(C(=O)Nc2cn3cc(-c4ccccc4)ccc3n2)cc1,0%
4,COc1ccc(-c2coc3ccc(-c4nnc(SCc5cccc(C#N)c5)o4)cc23)cc1,0%
5,OCCCNc1nccc(-c2c(-c3cccc(C(F)(F)F)c3)nn3cc(C(F)(F)F)ccc23)n1 [GW630813],0%
6,COC(=O)c1c(-c2ccccc2)c2cc(Br)ccc2c(=O)n1Cc1ccc(S(C)(=O)=O)cc1,23%
7,Cc1cc(Nc2nc(-c3cccc(C)n3)nc3ccccc23)ccn1 [GW872411],0%
8,Nc1ncnc2c1ncn2-c1ccc(Cl)cc1 [AH2635],3%
9,CN(C)c1cc(-c2ccc3c(N)n[nH]c3c2)nc(N)n1 [GSK2219329],3%
10,COc1ccc(-c2cc3c(C)nc(N)nc3n([C@H]3CC[C@H](OCCO)CC3)c2=O)cn1,0%
11,O=C(NCc1cccs1)c1cc(C(=O)c2c(Cl)cccc2Cl)c[nH]1 [GW823670],4%
12,COc1cc2ncn(-c3cc(OCc4ccncc4Br)c(C(N)=O)s3)c2cc1OC [GW854278],5%
13,Cc1nnc(-c2ccc(C)c(-c3ccc(C(=O)O)cc3)c2)o1 [GW608005],0%
14,Cc1nc(N(C)[C@H]2CN(C(=O)CC#N)CC[C@H]2C)c2cc[nH]c2n1,12%
15,O=C1NC(=O)C(c2ccccc2)=C1Nc1cccc(O)c1 [SB-390534],0%
16,COc1ccc(Nc2nccc(N3CCC(NS(=O)(=O)c4ccc(NC(C)=O)cc4)C3)n2)cc1 (centres unmarked) [GSK1379729],7%
17,COC(=O)c1c(-c2ccccc2)c2cc(Br)ccc2c(=O)n1Cc1ccc(NC(=O)CCC(=O)O)cc1,12%
18,Cl.NS(=O)(=O)c1cccc(Nc2cc(-c3ccc(F)cc3)n[nH]2)c1 [GW824645],21%
19,Fc1cccc(CSc2nnc(-c3ccc4c(c3)CCO4)o2)c1,11%

row,SMILES,%Inh
1,Cl.c1ccc(Cn2cnc3cc(Nc4ncnc5ccccc45)ccc32)cc1 [GW272142],10%
2,CN1C(=O)C(Nc2cc(Cl)c(O)c(Cl)c2)=C(c2ccc(Cl)cc2)C1=O [SB-404321],0%
3,COc1cc(OC)cc(-c2cc3cnc(N)nc3nc2NC(=O)NC(C)(C)C)c1,0%
4,Nc1ncnc2c1ncn2-c1cccc2ccccc12 [SKF-97184],0%
5,COc1cccc(C2=C(N(C)c3ccccc3)C(=O)NC2=O)c1 [SB-334865],7%
6,Cc1ccc(Oc2ccc(Nc3ncnc4cc[nH]c34)cc2C)cn1,0%
7,CN1C(=O)C(Nc2ccccc2)=C(c2ccccc2)C1=O [SB-300079],0%
8,CCc1nc(-c2cccc(C)c2)c(-c2ccncc2)s1,0%
9,Cc1cccc(-c2nc(Nc3ccc4c(cnn4C)c3)c3ccccc3n2)n1 [GW876731],0%
10,Nc1n[nH]c2nnc(-c3ccccc3)c(-c3ccccc3)c12 [GW554060],10%
11,CCS(=O)c1ccc(-c2coc3ccc(-c4nnc(C)o4)cc23)cc1 (centres unmarked),0%
12,COc1ccc(CNC(=O)NC2CCN(c3ccnc(Nc4ccc(F)cc4)n3)C2)cc1 (centres unmarked) [GSK1379706],16%
13,COc1ccc(-n2cnc3c(N)ncnc32)cc1 [SKF-97236],10%
14,COc1ccc(-c2cc3c(C)nc(N)nc3n([C@H]3CC[C@H](O)CC3)c2=O)cn1,0%
15,Nc1ncnc2c1ncn2-c1cccc(F)c1 [SKF-97560],10%
16,Cc1cccc(-c2cc(-c3c[nH]nc3-c3ccccn3)ccn2)c1 [GW679395],13%
17,Cc1c(Cn2c(C)nn3c(=O)cc(N4CCO[C@H](C)C4)nc23)cccc1C(F)(F)F [GSK2373690],29%
18,CCCNC(=O)Nc1ccc(Oc2ncnc3ccn(C)c23)cc1,0%

# Tested on: EPHB1
# Conditions: concentration: 1 μM, replicates: in singlicate; n = 1
row,SMILES,%Inh
1,COc1cc(Nc2nccc(N3CCC(NC(=O)C4COc5ccccc5O4)C3)n2)cc(OC)c1OC (centres unmarked) [GSK1379761],6%
2,COc1cccc(-n2cnc3c(N)ncnc32)c1 [SKF-97416],0%
3,CC(C)(C)c1ccc(C(=O)Nc2cn3cc(-c4ccccc4)ccc3n2)cc1,11%
4,COc1ccc(-c2coc3ccc(-c4nnc(SCc5cccc(C#N)c5)o4)cc23)cc1,0%
5,OCCCNc1nccc(-c2c(-c3cccc(C(F)(F)F)c3)nn3cc(C(F)(F)F)ccc23)n1 [GW630813],0%
6,COC(=O)c1c(-c2ccccc2)c2cc(Br)ccc2c(=O)n1Cc1ccc(S(C)(=O)=O)cc1,14%
7,Cc1cc(Nc2nc(-c3cccc(C)n3)nc3ccccc23)ccn1 [GW872411],0%
8,Nc1ncnc2c1ncn2-c1ccc(Cl)cc1 [AH2635],9%
9,CN(C)c1cc(-c2ccc3c(N)n[nH]c3c2)nc(N)n1 [GSK2219329],14%
10,COc1ccc(-c2cc3c(C)nc(N)nc3n([C@H]3CC[C@H](OCCO)CC3)c2=O)cn1,0%
11,O=C(NCc1cccs1)c1cc(C(=O)c2c(Cl)cccc2Cl)c[nH]1 [GW823670],4%
12,COc1cc2ncn(-c3cc(OCc4ccncc4Br)c(C(N)=O)s3)c2cc1OC [GW854278],0%
13,Cc1nnc(-c2ccc(C)c(-c3ccc(C(=O)O)cc3)c2)o1 [GW608005],8%
14,Cc1nc(N(C)[C@H]2CN(C(=O)CC#N)CC[C@H]2C)c2cc[nH]c2n1,8%
15,O=C1NC(=O)C(c2ccccc2)=C1Nc1cccc(O)c1 [SB-390534],0%
16,COc1ccc(Nc2nccc(N3CCC(NS(=O)(=O)c4ccc(NC(C)=O)cc4)C3)n2)cc1 (centres unmarked) [GSK1379729],19%
17,COC(=O)c1c(-c2ccccc2)c2cc(Br)ccc2c(=O)n1Cc1ccc(NC(=O)CCC(=O)O)cc1,5%
18,Cl.NS(=O)(=O)c1cccc(Nc2cc(-c3ccc(F)cc3)n[nH]2)c1 [GW824645],0%
19,Fc1cccc(CSc2nnc(-c3ccc4c(c3)CCO4)o2)c1,9%

row,SMILES,%Inh
1,Cl.c1ccc(Cn2cnc3cc(Nc4ncnc5ccccc45)ccc32)cc1 [GW272142],0%
2,CN1C(=O)C(Nc2cc(Cl)c(O)c(Cl)c2)=C(c2ccc(Cl)cc2)C1=O [SB-404321],0%
3,COc1cc(OC)cc(-c2cc3cnc(N)nc3nc2NC(=O)NC(C)(C)C)c1,0%
4,Nc1ncnc2c1ncn2-c1cccc2ccccc12 [SKF-97184],0%
5,COc1cccc(C2=C(N(C)c3ccccc3)C(=O)NC2=O)c1 [SB-334865],18%
6,Cc1ccc(Oc2ccc(Nc3ncnc4cc[nH]c34)cc2C)cn1,5%
7,CN1C(=O)C(Nc2ccccc2)=C(c2ccccc2)C1=O [SB-300079],17%
8,CCc1nc(-c2cccc(C)c2)c(-c2ccncc2)s1,8%
9,Cc1cccc(-c2nc(Nc3ccc4c(cnn4C)c3)c3ccccc3n2)n1 [GW876731],3%
10,Nc1n[nH]c2nnc(-c3ccccc3)c(-c3ccccc3)c12 [GW554060],9%
11,CCS(=O)c1ccc(-c2coc3ccc(-c4nnc(C)o4)cc23)cc1 (centres unmarked),0%
12,COc1ccc(CNC(=O)NC2CCN(c3ccnc(Nc4ccc(F)cc4)n3)C2)cc1 (centres unmarked) [GSK1379706],16%
13,COc1ccc(-n2cnc3c(N)ncnc32)cc1 [SKF-97236],19%
14,COc1ccc(-c2cc3c(C)nc(N)nc3n([C@H]3CC[C@H](O)CC3)c2=O)cn1,0%
15,Nc1ncnc2c1ncn2-c1cccc(F)c1 [SKF-97560],17%
16,Cc1cccc(-c2cc(-c3c[nH]nc3-c3ccccn3)ccn2)c1 [GW679395],33%
17,Cc1c(Cn2c(C)nn3c(=O)cc(N4CCO[C@H](C)C4)nc23)cccc1C(F)(F)F [GSK2373690],8%
18,CCCNC(=O)Nc1ccc(Oc2ncnc3ccn(C)c23)cc1,1%
